# Results: PubChem BioAssay (NCATS)
# Results filed as inconclusive are left out. A call without a number means that no potency is given here. Active and inactive are the calls of the source. Unless noted, calls come from the whole dose curve; as a rule, active = well fitted curve in the direction sought with a large enough effect; inconclusive = small, poorly fitted or top-dose-only effect, or another doubt; inactive = no such curve, though single readings can be large; an effect the other way counts as inactive or inconclusive.
# Columns and labels:
# [1] = biological target: Cytochrome P450 3A4 (Homo sapiens) (UniProt P08684); assay: qHTS Assay for Inhibitors and Substrates of Cytochrome P450 3A4 (AID 884); note: nearly all actives have a fitted effect of over 50% in size
# Cytochrome P450 3A4 (Homo sapiens), sequence (P08684 whole entry, looked up): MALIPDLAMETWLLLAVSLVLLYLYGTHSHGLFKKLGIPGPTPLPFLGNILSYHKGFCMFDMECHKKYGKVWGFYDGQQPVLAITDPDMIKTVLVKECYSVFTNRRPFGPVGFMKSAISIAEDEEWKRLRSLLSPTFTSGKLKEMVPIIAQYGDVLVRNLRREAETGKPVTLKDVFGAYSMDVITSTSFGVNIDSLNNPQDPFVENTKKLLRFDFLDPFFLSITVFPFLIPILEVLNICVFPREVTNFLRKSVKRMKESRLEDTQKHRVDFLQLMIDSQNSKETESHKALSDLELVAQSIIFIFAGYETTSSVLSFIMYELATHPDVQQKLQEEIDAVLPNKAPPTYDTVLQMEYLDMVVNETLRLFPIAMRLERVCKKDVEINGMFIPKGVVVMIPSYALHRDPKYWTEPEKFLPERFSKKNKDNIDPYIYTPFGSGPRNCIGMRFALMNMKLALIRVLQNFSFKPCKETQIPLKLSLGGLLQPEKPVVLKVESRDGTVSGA
# Method in brief: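 Luminescent readout of luciferin produced by CYP3A4 (20 nM) dealkylation of Luciferin-PPXE, 25 uM (its KM). NADPH-driven reaction ran 60 min at RT after 10 min compound preincubation; data scaled to 57 uM ketoconazole as 100% inhibition.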
# [2] = Confirmation and Secondary Assay for Modulators of Hemoglobin Beta Chain Splicing at IVS2 654 locus (AID 910);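 note: per-well total GFP intensity by laser scanning cytometry after 2-day treatment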;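 note: potency is the fitted concentration of half-maximal effect; potency of activators that raise GFP signal by restoring correct splicing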
# Method in brief: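 HeLa cells stably carrying EGFP interrupted by mutant beta-globin IVS2-654 intron (CMV-driven) were treated with compound for 2 days at 37C; corrected splicing was scored as total peak GFP intensity per well (488 nm excitation, 500-520 nm emission).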
# [3] = Confirmation and Secondary Assay for Modulators of Hemoglobin Beta Chain Splicing at IVS2 705 locus (AID 930);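 note: GFP fluorescence per well restored by corrected splicing of the IVS2-705 intron in EGFP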; note: potency is the fitted concentration of half-maximal effect
# Method in brief: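 HeLa IVS2-705 EGFP reporter cells, 500/well, compound 2 d at 37C; correct splicing yields fluorescent EGFP. Control: 500 nM antisense PNA. Read-out: total peak GFP intensity.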
# [4] = qHTS Assay for Lipid Storage Modulators (AID 1519; calls by dose curve); settings: Drosophila S3 cells, BODIPY lipid droplet/cell ratio, laser cytometry, cells loaded with oleic acid; for activity change, negative = inhibition: at 57.5 µM (top of the series)
# Method in brief: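 Cells seeded at 5,000 per well were treated with compounds over a concentration series and loaded with oleic acid (400 uM, as added). Lipid droplet fluorescence (488 nm excitation, 500-530 nm channel) was read by laser-scanning cytometry and normalized to 20 uM Triacsin C.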
# [5] = biological target: Ubiquitin carboxyl-terminal hydrolase 1 (Homo sapiens) (UniProt O94782); assay: Inhibitors of USP1/UAF1: Pilot qHTS (AID 504865);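 note: rhodamine fluorescence freed from ubiquitin-rhodamine substrate followed over time; top concentration of the series differs between compounds; nearly all actives have a fitted effect of over 35% in size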
# Ubiquitin carboxyl-terminal hydrolase 1 (Homo sapiens), sequence (O94782 whole entry, looked up): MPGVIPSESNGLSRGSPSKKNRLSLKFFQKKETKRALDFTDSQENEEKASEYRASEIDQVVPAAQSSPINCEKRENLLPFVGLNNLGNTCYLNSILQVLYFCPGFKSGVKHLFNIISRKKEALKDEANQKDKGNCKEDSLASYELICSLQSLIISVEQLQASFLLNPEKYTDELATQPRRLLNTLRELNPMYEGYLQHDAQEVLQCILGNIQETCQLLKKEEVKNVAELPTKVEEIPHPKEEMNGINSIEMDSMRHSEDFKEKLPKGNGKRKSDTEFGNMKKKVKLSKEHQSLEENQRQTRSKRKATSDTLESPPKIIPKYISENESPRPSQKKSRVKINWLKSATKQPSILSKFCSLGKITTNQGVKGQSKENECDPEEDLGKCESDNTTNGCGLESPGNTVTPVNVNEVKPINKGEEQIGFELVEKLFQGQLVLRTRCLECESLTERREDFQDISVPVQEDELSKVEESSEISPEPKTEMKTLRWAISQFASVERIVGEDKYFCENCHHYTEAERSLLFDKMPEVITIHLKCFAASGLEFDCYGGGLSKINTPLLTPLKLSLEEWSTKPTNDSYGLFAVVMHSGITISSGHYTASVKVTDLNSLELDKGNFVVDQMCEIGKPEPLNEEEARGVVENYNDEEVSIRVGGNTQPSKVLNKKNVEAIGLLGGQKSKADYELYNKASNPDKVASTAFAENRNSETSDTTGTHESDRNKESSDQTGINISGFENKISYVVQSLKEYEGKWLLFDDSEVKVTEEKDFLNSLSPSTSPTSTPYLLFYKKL
# Method in brief: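 Enzyme-free wells gave the negative control, while test wells held 1nM USP1/UAF1 preincubated with compound for 15 min at room temperature. Ub-Rho at 150nM final started the reaction, and fluorescence at 480/540 nm was recorded kinetically.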
# [6] = biological target: Luciferin 4-monooxygenase (Photinus pyralis) (UniProt P08659); assay: Biochemical firefly luciferase enzyme assay for NPC (AID 624030);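 note: purified P. pyralis luciferase at 10 nM with luciferin and ATP substrate; nearly all actives have a fitted effect of over 70% in size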
# Luciferin 4-monooxygenase (Photinus pyralis), sequence (P08659 whole entry, looked up): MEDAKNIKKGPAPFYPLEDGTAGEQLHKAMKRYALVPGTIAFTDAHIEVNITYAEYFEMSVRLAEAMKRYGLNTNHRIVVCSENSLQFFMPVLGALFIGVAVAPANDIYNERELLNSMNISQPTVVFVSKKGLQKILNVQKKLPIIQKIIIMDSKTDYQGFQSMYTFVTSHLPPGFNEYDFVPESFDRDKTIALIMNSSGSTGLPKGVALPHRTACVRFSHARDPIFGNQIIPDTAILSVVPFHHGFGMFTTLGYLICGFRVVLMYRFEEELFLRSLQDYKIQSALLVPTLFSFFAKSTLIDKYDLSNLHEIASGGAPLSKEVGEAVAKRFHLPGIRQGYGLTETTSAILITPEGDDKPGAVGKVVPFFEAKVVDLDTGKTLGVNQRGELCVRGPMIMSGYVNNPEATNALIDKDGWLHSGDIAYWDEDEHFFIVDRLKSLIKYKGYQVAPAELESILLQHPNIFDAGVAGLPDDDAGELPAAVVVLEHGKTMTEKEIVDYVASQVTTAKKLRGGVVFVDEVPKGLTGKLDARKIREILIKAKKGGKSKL
# Method in brief: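 Counter-screen for direct inhibition of the luciferase enzyme by approved-drug library compounds, run at 10 nM enzyme in 50 mM Tris acetate (final). Luminescence was read within 5 min of enzyme-buffer addition and normalized to PTC124 versus DMSO (0%).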
# [7] = S16 Schwann cell PMP22 intronic element beta-lactamase assay (AID 624044; calls by dose curve; note: nearly all actives have a fitted effect of over 15% in size)
# Method in brief: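 Beta-lactamase reporter under a PMP22 intronic regulatory element in stable S16 rat Schwann cells; 24 h compound exposure. 460 nm blue signal normalized between DMSO (0%) and potassium clavulanate, with 535 nm FRET tracking viability; curves classed by r2 and response.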
# [8] = qHTS profiling for inhibitors of Plasmodium falciparum proliferation (AID 504749); note: potency is the fitted concentration of half-maximal effect; for all read-outs here: nearly all actives have a fitted effect of over 60% in size; settings: P. falciparum in erythrocytes, SYBR Green DNA, 72 h; for activity, negative = inhibition: at 28.7 µM (top of the series)
# Method in brief: (§1)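 Fluorescence of SYBR Green-bound parasite DNA, read at 485/535 nm, served as the growth measure. Infected erythrocytes were cultured with compound 72 h; artemisinin (0.29 uM) and DMSO wells defined the normalization range.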
# C2A = assay: as above; settings: P. falciparum in erythrocytes, SYBR Green DNA, 72 h; series mostly up to 12.8 µM
# Method in brief: as §1
# CP191 = assay: as above; settings: P. falciparum in erythrocytes, SYBR Green DNA, 72 h; series mostly up to 12.8 µM
# Method in brief: as §1
# CP201 = assay: as above; settings: P. falciparum in erythrocytes, SYBR Green DNA, 72 h; series mostly up to 12.8 µM
# Method in brief: as §1
# CP238 = assay: as above; settings: P. falciparum in erythrocytes, SYBR Green DNA, 72 h; series mostly up to 12.8 µM
# Method in brief: as §1
# CP262 = assay: as above; settings: P. falciparum in erythrocytes, SYBR Green DNA, 72 h; series mostly up to 12.8 µM
# Method in brief: as §1
# CP268 = assay: as above; settings: P. falciparum in erythrocytes, SYBR Green DNA, 72 h; series mostly up to 12.8 µM
# Method in brief: as §1
# CP315 = assay: as above; settings: P. falciparum in erythrocytes, SYBR Green DNA, 72 h; series mostly up to 12.8 µM
# Method in brief: as §1
# DFO2036 = assay: as above; settings: P. falciparum in erythrocytes, SYBR Green DNA, 72 h; series mostly up to 12.8 µM
# Method in brief: as §1
# ECU = assay: as above; settings: P. falciparum in erythrocytes, SYBR Green DNA, 72 h; series mostly up to 12.8 µM
# Method in brief: as §1
# FAB9 = assay: as above; settings: P. falciparum in erythrocytes, SYBR Green DNA, 72 h; series mostly up to 12.8 µM
# Method in brief: as §1
# PC15 = assay: as above; settings: P. falciparum in erythrocytes, SYBR Green DNA, 72 h; series mostly up to 12.8 µM
# Method in brief: as §1
# PC49 = assay: as above; settings: P. falciparum in erythrocytes, SYBR Green DNA, 72 h; series mostly up to 12.8 µM
# Method in brief: as §1
# [9] = measured here: cell count channel max response
# [10] = measured here: lipid channel max response
compound,measurement,setting,value
CCC(C)C(=O)OC1CC(O)C=C2C=CC(C)C(CCC(O)CC(O)CC(=O)O)C21 (stereo unspecified),Potency,[1],inactive
same,Potency,[2],inactive
same,Potency,[3],inactive
same,"activity change, negative = inhibition",[4],5.21% (inactive)
same,max response,[4]; [9],11.3%
same,max response,[4]; [10],17.6%
same,Potency,[5],inactive
same,Potency,[6],inactive
same,Potency,[7],inactive
same,"activity, negative = inhibition",[8]; parasite line A,-1.64% (inactive)
same,"activity, negative = inhibition",[8]; parasite line B,-21.8% (inactive)
same,Potency,C2A,inactive
same,Potency,CP191,inactive
same,Potency,CP201,inactive
same,Potency,CP238,inactive
same,Potency,CP262,inactive
same,Potency,CP268,inactive
same,Potency,CP315,inactive
same,Potency,DFO2036,inactive
same,Potency,ECU,inactive
same,Potency,FAB9,inactive
same,Potency,PC15,inactive
same,Potency,PC49,inactive
CC1(C)OC2CC(=O)OC[C@@]23C1CC(=O)[C@]1(C)C3CC[C@@]2(C)C(c3ccoc3)OC(=O)C3O[C@@]321 (stereo partly specified),Potency,[2],inactive
same,Potency,[3],inactive
same,"activity change, negative = inhibition",[4],7.05% (inactive)
same,max response,[4]; [9],20.2%
same,max response,[4]; [10],29.2%
same,Potency,[5],inactive
same,Potency,[6],inactive
same,"activity, negative = inhibition",[8]; parasite line A,-0.282% (inactive)
same,"activity, negative = inhibition",[8]; parasite line B,13.3% (inactive)
same,Potency,C2A,inactive
same,Potency,CP191,inactive
same,Potency,CP201,inactive
same,Potency,CP238,inactive
same,Potency,CP262,inactive
same,Potency,CP268,inactive
same,Potency,CP315,inactive
same,Potency,DFO2036,inactive
same,Potency,ECU,inactive
same,Potency,FAB9,inactive
same,Potency,PC15,inactive
same,Potency,PC49,inactive
CC(=O)[C@]1(O)CCC2C3C=C(Cl)C4=CC(=O)C5CC5[C@@]4(C)C3CC[C@]21C (stereo partly specified),Potency,[2],inactive
same,Potency,[3],inactive
same,"activity change, negative = inhibition",[4],8.7% (inactive)
same,max response,[4]; [9],4.22%
same,max response,[4]; [10],14.3%
same,Potency,[6],inactive
same,Potency,[7],inactive
same,"activity, negative = inhibition",[8]; parasite line A,6.27% (inactive)
same,"activity, negative = inhibition",[8]; parasite line B,5.21% (inactive)
same,Potency,C2A,inactive
same,Potency,CP191,inactive
same,Potency,CP201,inactive
same,Potency,CP238,inactive
same,Potency,CP262,inactive
same,Potency,CP268,inactive
same,Potency,CP315,inactive
same,Potency,DFO2036,inactive
same,Potency,ECU,inactive
same,Potency,FAB9,inactive
same,Potency,PC15,inactive
same,Potency,PC49,inactive
COC1OC(CO)C(OC2OC(C(=O)O)C(OC3OC(COS(=O)(=O)O)C(OC4OC(C(=O)O)C(OC5OC(CO)C(OC6OC(C(=O)O)C(OC7OC(COS(=O)(=O)O)C(OC8OC(C(=O)O)=C[C@H](O)C8OS(=O)(=O)O)C(O)C7NC(C)=O)[C@@H](O)C6O)C(O)C5NC(C)=O)[C@@H](O)C4O)C(O)C3NC(C)=O)[C@@H](O)C2O)C(O)C1NC(C)=O (stereo partly specified),Potency,[1],inactive
same,Potency,[2],inactive
same,Potency,[3],inactive
same,"activity change, negative = inhibition",[4],0.455% (inactive)
same,max response,[4]; [9],-2.95%
same,max response,[4]; [10],-0.316%
same,Potency,[5],inactive
same,Potency,[6],inactive
same,Potency,[7],inactive
same,Potency,CP191,11.2 µM (active)
same,Potency,CP201,inactive
same,Potency,CP262,inactive
same,Potency,CP268,inactive
same,Potency,CP315,inactive
CC(C)CCCC(C)C1CCC2C3CC=C4CC(O)CCC4(C)C3CCC12C (stereo unspecified),Potency,[1],inactive
same,"activity change, negative = inhibition",[4],7.38% (inactive)
same,max response,[4]; [9],5.9%
same,max response,[4]; [10],12%
same,Potency,[5],inactive
N[C@H](Cc1ccc(O)cc1)C(=O)O,"activity change, negative = inhibition",[4],2.68% (inactive)
same,max response,[4]; [9],-25.6%
same,max response,[4]; [10],-23%
same,Potency,[5],inactive
OCC1OC(n2cnc3c(=S)nc[nH]c32)C(O)C1O (stereo unspecified),Potency,[1],inactive
same,Potency,[2],3.16 µM (active)
same,Potency,[3],3.98 µM (active)
same,"activity change, negative = inhibition",[4],0.292% (inactive)
same,max response,[4]; [9],-3.48%
same,max response,[4]; [10],-0.429%
same,Potency,[5],inactive
same,Potency,[6],inactive
same,Potency,[7],inactive
same,"activity, negative = inhibition",[8]; parasite line A,-27.9% (inactive)
same,Potency,C2A,inactive
same,Potency,CP191,inactive
same,Potency,CP201,inactive
same,Potency,CP238,inactive
same,Potency,CP262,inactive
same,Potency,CP268,inactive
same,Potency,CP315,inactive
same,Potency,DFO2036,inactive
same,Potency,ECU,inactive
same,Potency,FAB9,inactive
same,Potency,PC15,inactive
same,Potency,PC49,inactive
CCC(=O)O[C@@]1(C(=O)CCl)C(C)CC2C3CCC4=CC(=O)C=C[C@@]4(C)[C@]3(F)C(O)C[C@]21C (stereo partly specified),Potency,[2],inactive
same,Potency,[3],inactive
same,"activity change, negative = inhibition",[4],11.7% (inactive)
same,max response,[4]; [9],9.83%
same,max response,[4]; [10],20.1%
same,Potency,[6],inactive
same,Potency,[7],inactive
same,Potency,CP238,7.94 µM (active)
same,Potency,DFO2036,10 µM (active)
same,Potency,FAB9,inactive
same,Potency,PC49,inactive
COC1CC(O[C@H]2/C(C)=C/CC3CC(C[C@]4(CCC(C)C(C5CCCCC5)O4)O3)OC(=O)[C@H]3C=C(C)/C(=N/O)C4OC/C(=C\C=C\[C@@H]2C)[C@@]43O)OC(C)C1O (stereo partly specified),Potency,[2],inactive
same,"activity change, negative = inhibition",[4],-12.3% (inactive)
same,max response,[4]; [9],13.8%
same,max response,[4]; [10],-0.335%
same,Potency,[6],inactive
same,Potency,[7],inactive
same,Potency,CP191,10 µM (active)
same,Potency,CP201,inactive
same,Potency,CP262,inactive
same,Potency,CP268,inactive
same,Potency,CP315,inactive
same,Potency,PC15,inactive
COc1ccc(-c2cc(=O)c3c(O)cc(O[C@H]4OC(COC5OC(C)C(O)C(O)[C@H]5O)C(O)C(O)C4O)cc3o2)cc1O (stereo partly specified),Potency,[1],inactive
same,Potency,[2],inactive
same,Potency,[3],inactive
same,"activity change, negative = inhibition",[4],5.51% (inactive)
same,max response,[4]; [9],6.56%
same,max response,[4]; [10],15.8%
same,Potency,[6],inactive
same,Potency,[7],inactive
same,"activity, negative = inhibition",[8]; parasite line A,15% (inactive)
same,"activity, negative = inhibition",[8]; parasite line B,23.4% (inactive)
same,Potency,C2A,inactive
same,Potency,CP191,inactive
same,Potency,CP201,inactive
same,Potency,CP238,inactive
same,Potency,CP262,inactive
same,Potency,CP268,inactive
same,Potency,CP315,inactive
same,Potency,DFO2036,inactive
same,Potency,ECU,inactive
same,Potency,FAB9,inactive
same,Potency,PC15,inactive
same,Potency,PC49,inactive
CCC1OC(=O)C(C)[C@@H](O[C@H]2C[C@@](C)(OC)C(O)C(C)O2)C(C)[C@@H](O[C@@H]2OC(C)CC(N(C)C)C2O)[C@@](C)(O)CC(C)C(=O)[C@@H](C)C(O)[C@]1(C)O (stereo partly specified),Potency,[2],inactive
same,Potency,[3],inactive
same,"activity change, negative = inhibition",[4],-1.12% (inactive)
same,max response,[4]; [9],15.2%
same,max response,[4]; [10],17.2%
same,Potency,[5],inactive
same,Potency,[6],inactive
same,Potency,[7],inactive
same,Potency,[8]; parasite line B,11.2 µM (active)
same,Potency,C2A,inactive
same,Potency,CP191,inactive
same,Potency,CP201,inactive
same,Potency,CP238,inactive
same,Potency,CP262,inactive
same,Potency,CP268,inactive
same,Potency,CP315,inactive
same,Potency,DFO2036,inactive
same,Potency,ECU,inactive
same,Potency,FAB9,inactive
same,Potency,PC15,inactive
same,Potency,PC49,inactive
